# According to PubChem BioAssay AID1851 (National Center for Advancing Translational Sciences (NCATS), 2009):
# Out of some 16,000 compounds screened, about 5,100 (32%) were called active. Another 25% or so got no clear call; they are omitted. This is one part of the list. Values without a mark were called inactive. Calls follow the shape of the dose curve; as a rule, active = well fitted curve in the direction sought with a large enough effect; inconclusive = small, poorly fitted or top-dose-only effect, or effect the other way; inactive = no such curve, though single readings can be large or run the other way.
# Biological target: Cytochrome P450 3A4 (Homo sapiens) (UniProt P08684)
# Experiment: Cytochrome panel assay with activity outcomes
# Details: recombinant CYP, pro-luciferin dealkylation, luminescence, p450-cyp3a4; series mostly up to 57.1 µM
# % is scaled to controls: 0 for no effect and ±100 for the full control effect.
# Chain of Cytochrome P450 3A4 (Homo sapiens) (P08684 whole entry, looked up): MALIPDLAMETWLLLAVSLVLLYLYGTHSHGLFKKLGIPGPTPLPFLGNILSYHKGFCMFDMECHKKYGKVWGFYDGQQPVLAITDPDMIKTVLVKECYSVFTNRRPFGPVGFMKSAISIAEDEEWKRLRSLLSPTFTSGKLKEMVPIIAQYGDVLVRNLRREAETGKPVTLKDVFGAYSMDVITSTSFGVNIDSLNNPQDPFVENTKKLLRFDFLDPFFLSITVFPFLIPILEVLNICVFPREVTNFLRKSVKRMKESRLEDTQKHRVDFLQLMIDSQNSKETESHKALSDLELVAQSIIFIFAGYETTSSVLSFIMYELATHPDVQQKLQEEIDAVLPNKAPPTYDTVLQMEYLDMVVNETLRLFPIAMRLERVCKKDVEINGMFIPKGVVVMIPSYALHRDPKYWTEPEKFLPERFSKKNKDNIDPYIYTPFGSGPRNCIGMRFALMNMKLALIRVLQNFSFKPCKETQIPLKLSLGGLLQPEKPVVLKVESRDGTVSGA
SMILES,"activity, negative = inhibition",AC50
OC(c1ccccc1)(c1ccccc1)C1CCCN1 (stereo unspecified),-2.76% [at 2.29 µM],
CCCN1CCC[C@@H]2Cc3[nH]ncc3C[C@H]21,inactive,
C=C1[C@@H]2C[C@@]3([C@H]1O)[C@H]1C[C@@H]4[C@@]5(C)CC[C@H](O)[C@]4([C@H]1N(CC)C5)[C@H]3C[C@H]2O,inactive,
O=C(O)[C@H]1[O][Sb][O][C@@H](C(=O)O)C1O (stereo partly specified),-10.4% [at 11.4 µM],
C[C@@]12CC(=O)[C@H]3[C@@H](CCC4=CC(=O)CC[C@]43C)[C@H]1CCC2=O,-41.1% [at 25.6 µM],
C[C@@]12CC[C@H](O)C[C@@H]1CC[C@H]1[C@@H]2C[C@@H](O)[C@]2(C)[C@@H](C3=CC(=O)OC3)CC[C@]12O,inactive,
Nc1ncnc2c1ncn2[C@@H]1O[C@@H](COP(=O)(O)CP(=O)(O)OP(=O)(O)O)[C@H](O)[C@@H]1O,inactive,
CC(C)[C@@]1(NC(=O)[C@@H]2C[C@H]3c4cccc5[nH]cc(c45)C[C@@H]3N(C)C2)O[C@]2(O)[C@H]3CCCN3C(=O)CN2C1=O,24.7% [at 25.6 µM],
NC[C@H](O)c1ccc(O)cc1,inactive,
COc1ccc2c(c1O)-c1c(OC)c(OC)cc3c1[C@H](C2)N(C)CC3,-1.12% [at 25.6 µM],
O=C(Nc1ccccc1)N1CCCC2(CCN(C(=O)Oc3ccccc3)CC2)C1,,15.8 µM (active)
CC1=C(C)[N+](=O)C2(O)CCCCC2(C)N1[O-] (stereo unspecified),inactive,
N[C@@]1(C(=O)O)CC[C@H](C(=O)O)C1,inactive,
CCOCCN1CCC(OC(C)=O)C(C)C1 (stereo unspecified),inactive,
O=c1[nH]oc2c1CCNC2,inactive,
COc1ccc(OC)c([C@H](O)[C@H](C)N)c1,inactive,
CC(C)c1c(CN(C)[C@@H](C)Cc2ccccc2)n(C)n(-c2ccccc2)c1=O,,3.98 µM (active)
CS(=O)(=O)Nc1ccc(Cc2noc(-c3ccc4[nH]cc(CCN)c4c3)n2)cc1,,15.8 µM (active)
NC(N)=NS(=O)(=O)c1ccc(N)cc1,inactive,
Cc1ccc(S(=O)ON2CCC(C(=O)O)(c3ccccc3)CC2)cc1 (stereo unspecified),-0.254% [at 11.4 µM],
c1cncc([C@@H]2CCCCN2)c1,inactive,
O=c1[nH]c(=O)n(CCC2=CCCCC2)c(O)c1C=Nc1cccc(F)c1,inactive,
CC(=O)NCCc1c[nH]c2ccccc12,inactive,

SMILES,"activity, negative = inhibition",AC50
N[C@@H](Cc1ccccc1)P(=O)(O)O,-2.63% [at 11.4 µM],
CC[C@@H](CO)NC(=O)[C@H]1C=C2c3cccc4c3c(cn4C)C[C@H]2N(C)C1,inactive,
CC[C@]1(c2cccc(O)c2)CCCCN(C)C1,inactive,
CCOC(=O)[C@@H]1[C@@H]2c3ccccc3-c3ccccc3[C@H]2C[C@H]1O,-1.52% [at 11.4 µM],
CC1=C(O)C(=O)[C@H]2O[C@@H]2C1=O,inactive,
c1cncc(CNc2cc(-c3ccc4c(c3)OCO4)ncn2)c1,,0.794 µM (active)
O=[N+]([O-])c1ccc(N2CCNCC2)cc1NC1CC1,1.13% [at 2.29 µM],
C[C@@]12CC[C@H]3[C@@H](CC=C4C[C@H](OS(=O)(=O)O)CC[C@]43C)[C@H]1CCC2=O,inactive,
COc1ccn(C)c(=O)c1C#N,-6.41% [at 25.6 µM],
COCCNC(=S)N1C2CCC1CC(NC(=O)NC13CC4CC(CC(C4)C1)C3)C2 (stereo unspecified),,3.16 µM (active)
O=[As](O)(O)c1ccc(N=Nc2ccc(O)cc2)cc1,-4.07% [at 11.4 µM],
C[C@@H]1O[C@@H](O[C@H]2C[C@@H](O)[C@]3(CO)[C@@H]4[C@@H](O)C[C@]5(C)[C@H](C6=CC(=O)OC6)CC[C@@]5(O)[C@H]4CC[C@@]3(O)C2)[C@H](O)[C@H](O)[C@@H]1O,inactive,
CCN1C[C@]2(COC)CC[C@H](O)[C@@]34[C@@H]5C[C@H]6[C@@H](OC)[C@H]5[C@](O)(C[C@@H]6OC)[C@@](O)([C@@H](OC)[C@H]23)[C@@H]14,inactive,
N[C@@H]1C=CC=C(C(=O)O)C1,inactive,
CC(C)N[C@@H](C)Cc1ccc(I)cc1,inactive,
CCNC(=O)[C@@H]1O[C@@H](n2cnc3c(N)ncnc32)[C@H](O)[C@H]1O,inactive,
COC(=O)N1CCC2(CCN(CC(C)C)CC2)CC1,inactive,
O=C1NC(=S)NC(=O)C1=Cc1cccc2cc3ccccc3cc12,-17.5% [at 11.4 µM],
Fc1ccc(CCNCc2ccc(Cl)c(Cl)c2)cc1,-18.5% [at 2.29 µM],
C[N+]1([O-])[C@@H]2CC(OC(=O)[C@@H](CO)c3ccccc3)C[C@@H]1[C@H]1O[C@H]12 (stereo partly specified),inactive,
C[C@H](NC(C)(C)C)C(=O)c1cccc(Cl)c1,inactive,
COc1cc2c(cc1OC)[C@@H]1C(=O)c3ccc4c(c3O[C@@H]1CO2)C=CC(C)(C)O4,,15.8 µM (active)
Cc1c(C(=O)c2ccc3ccccc3c2)c2cccc3c2n1[C@H](CN1CCOCC1)CO3,,7.94 µM (active)

SMILES,"activity, negative = inhibition",AC50
CCN1C[C@]2(C)CC[C@@H](O)[C@]34[C@@H]5CC6[C@@H](OC)C[C@@](O)([C@H]5[C@@H]6O)[C@@H](C[C@@H]23)[C@H]14,inactive,
C[C@@H]1CC[C@@H]2N(C1)C[C@H]1[C@@](O)([C@H](O)C[C@]3(O)[C@H]4CC[C@H]5[C@]6(O)O[C@]4(C[C@]13O)[C@@]5(C)CC[C@@H]6O)[C@@]2(C)O,-1.62% [at 11.4 µM],
CN1Cc2c(ccc3c2OCO3)[C@@H]2[C@@H](O)Cc3cc4c(cc3[C@@H]21)OCO4,,5.01 µM (active)
O=C1CS[C@@H](c2ccccc2Cl)c2cc(Cl)ccc2N1,inactive,
CCOP(=O)(OCC)C(NC(C)=O)C(Cl)(Cl)Cl (stereo unspecified),inactive,
C[C@](N)(CCP(=O)(O)O)C(=O)O,inactive,
Cc1nc2ccccc2cc1C[N+]12CN3CN(CN(C3)C1)C2,-6.46% [at 11.4 µM],
O=C=Nc1ccc(Cc2ccc(N=C=O)cc2)cc1 (tested in a mixture with another compound),6.47% [at 11.4 µM],
CCCCCCCCCCCCCC(=O)O[C@H]1[C@@H](C)[C@@]2(O)[C@@H](C=C(CO)C[C@]3(O)C(=O)C(C)=C[C@@H]23)C2C(C)(C)[C@]21OC(C)=O (stereo partly specified),,25.1 µM (active)
COCCn1c(SCc2nc3sc(C(=O)OC)c(C)c3c(=O)[nH]2)nc2ccccc21,,3.55 µM (active)
CN1CCc2nc3sc(C(=O)NC(C)(C)C)c(N)c3cc2C1,-11.5% [at 2.29 µM],
CCCCN1C(=O)/C(=C/c2ccc(N(C)C)cc2)C(=O)N(Cc2ccco2)C1=O,-12% [at 2.29 µM],
C[C@@H]1O[C@H](O[C@H]2C[C@@H](O)[C@@]3(CO)[C@H]4[C@@H](O)C[C@]5(C)[C@@H](C6=CC(=O)OC6)CC[C@]5(O)[C@H]4CC[C@]3(O)C2)[C@@H](O)[C@H](O)[C@@H]1O,inactive,
Cc1o[nH]c(=O)c1C[C@@H](N)C(=O)O,inactive,
CNC(C)(C)Cc1ccccc1,inactive,
CC(=O)c1ccc2c(c1)N(CCCN(C)C)c1ccccc1S2,-19.6% [at 25.6 µM],
CC1(C)N(O)C(c2ccc(C(=O)O)cc2)=[N+]([O-])C1(C)C,inactive,
C=C1[C@@H]2CC[C@H]3[C@@]4(C)C[C@@H](O[C@@H]5O[C@H](CO)[C@H](OS(=O)(=O)O)[C@@H](OS(=O)(=O)O)[C@@H]5OC(=O)CC(C)C)C[C@@H](C(=O)O)[C@H]4CC[C@@]3(C2)[C@H]1O,inactive,
C[C@@H]1O[C@H](O[C@@H]2C[C@@H](O)[C@]3(CO)[C@H]4[C@H](O)C[C@]5(C)[C@@H](C6=CC(=O)OC6)CC[C@@]5(O)[C@@H]4CC[C@]3(O)C2)[C@@H](O)[C@H](O)[C@H]1O,inactive,
CCCCCCC[n+]1ccc(-c2cc[n+](CCCCCCC)cc2)cc1,inactive,
CC(C)CN1CC2(CCN(C(=O)Oc3ccccc3)CC2)C1,inactive,
COC(=O)[C@@H]1c2cc3c(c(O)c2[C@@H](O)C[C@]1(C)O)C(=O)c1c(O)cc2c(c1C3=O)O[C@H]1O[C@@]2(C)[C@@H](O)[C@H](N(C)C)[C@H]1O,-12% [at 11.4 µM],
COC(=O)[C@@]1(Cc2ccc(F)cc2)[C@H]2c3cc(C(=O)N(C)C)[nH]c3C[C@H]2CN1C(=O)c1ccccc1,,0.631 µM (active)

SMILES,"activity, negative = inhibition",AC50
CC1=CC(=O)C2=C(C)C[C@@H](O)[C@@H]3[C@@H](OC(=O)[C@H]3C)[C@H]12,inactive,
Cc1o[nH]c(=O)c1C[C@H](N)C(=O)O,inactive,
Cc1ccc(S(=O)(=O)NCC2CCC(C(=O)N3CCC4(CC3)OCCO4)CC2)cc1 (stereo unspecified),,15.8 µM (active)
N[C@@H](CSC1c2ccccc2-c2ccccc21)C(=O)O,-17.3% [at 11.4 µM],
CC[C@H](C(=O)[C@H](C)[C@H](O)[C@H](C)CCc1ccc(C)c(O)c1C(=O)O)[C@H]1O[C@](CC)([C@@H]2CC[C@@](O)(CC)[C@H](C)O2)C[C@H]1C,,7.94 µM (active)
COC(=O)[C@H]1C(=O)c2ccccc2O[C@@](C(=O)OC)(c2ccccc2)[C@@H]1c1ccccc1,,3.98 µM (active)
Cc1cc(NC(=O)CCC(=O)N2CCC3(CC2)OCCO3)no1,inactive,
CCCN1CCC[C@H](c2cccc(O)c2)C1,inactive,
O=C(O)CNC(=O)[C@@H](CS)Cc1ccccc1,-3.06% [at 25.6 µM],
c1ccc2nc(N3CCNCC3)ccc2c1,inactive,
NC(=O)COc1c(F)cc(SCCNS(=O)(=O)c2ccccc2)cc1F,,12.6 µM (active)
CN(C)[C@@H]1C(=O)C(C(N)=O)=C(O)[C@]2(O)C(=O)C3=C(O)c4c(O)cccc4[C@](C)(O)[C@H]3C[C@@H]12,-3.93% [at 11.4 µM],
Cc1ccc(S(=O)(=O)O[C@H]2CN3CCC2CC3)cc1,-7.01% [at 11.4 µM],
C[C@H](N)[C@H](O)c1ccc(O)c(O)c1,inactive,
C=C[C@]12CN(C)[C@H]3C1[C@@]1(C(=O)Nc4ccccc41)[C@H]1C[C@H]2[C@H]3CO1,-22.4% [at 25.6 µM],
C=C(C)c1ccccc1 (tested in a mixture with another compound),-22.2% [at 11.4 µM],
CC1=NN(c2ccccc2)C(=O)[C@@H]1N=Nc1ccc([As](=O)(O)O)c(O)c1,-5.79% [at 11.4 µM],
COc1cc2c(cc1OC)[C@@]13CCN4C=C5CCO[C@H]6CC(=O)N2[C@@H]1[C@@H]6[C@H]5C[C@H]43,13.3% [at 11.4 µM],
c1csc(CN2CCC3(CCNCC3)CC2)n1,inactive,
OCc1cnc[nH]1,inactive,
CC(C)(C)c1o[nH]c(=O)c1C[C@H](N)C(=O)O,inactive,
CCN1C[C@@]2(COC)[C@H]3[C@@H](OC)[C@H]4C1[C@@]3([C@H](OC)C[C@@H]2O)[C@H]1C[C@@]2(O)[C@@H](OC(=O)c3ccccc3)[C@@H]1[C@@]4(OC(C)=O)[C@H](O)[C@@H]2OC,inactive,
